Inconclusive results are not listed. Values without a mark were called inactive. Activity calls are given as the source filed them. Calls come from the whole dose curve; as a rule, active = well fitted curve in the direction sought with a large enough effect; inconclusive = small, poorly fitted or top-dose-only effect, or another doubt; inactive = no such curve, though single readings can be large; an effect the other way counts as inactive or inconclusive.
What was measured:
[1] = Quantitative High-Throughput drug screen in 47 multiple myeloma cell lines against the NCATS MIPE library collection: KMS20_JCRB cell viability assay (AID 1918973); note: nearly all actives have a fitted effect of over 45% in size
How it was run: (§1)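 Steps: seed 500 cells per well; pin-transfer MIPE 4.0 library; incubate 48 h at 37C, 5% CO2, humidified; add CellTiter-Glo, 5 min room temperature; read luminescence.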

[2] = Quantitative High-Throughput drug screen in 47 multiple myeloma cell lines against the NCATS MIPE library collection: MMM1_PLB cell viability assay (AID 1918976); note: nearly all actives have a fitted effect of over 35% in size
How it was run: (§2)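 Viability after 48 h drug exposure was measured as ATP-dependent luminescence. Cells, 500 per well, sat at 37 °C under 5% CO2; DMSO wells set 100%, media-only wells 0%.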

[3] = Quantitative High-Throughput drug screen in 47 multiple myeloma cell lines against the NCATS MIPE library collection: NCIH929_DSMZ cell viability assay (AID 1918978); note: nearly all actives have a fitted effect of over 35% in size
How it was run: as §2

[4] = Quantitative High-Throughput drug screen in 47 multiple myeloma cell lines against the NCATS MIPE library collection: MM1S_ATCC cell viability assay (AID 1918980); note: nearly all actives have a fitted effect of over 45% in size
How it was run: as §2

[5] = Quantitative High-Throughput drug screen in 47 multiple myeloma cell lines against the NCATS MIPE library collection: MM1R_ATCC cell viability assay (AID 1918981); note: nearly all actives have a fitted effect of over 35% in size
How it was run: as §2

[6] = Quantitative High-Throughput drug screen in 47 multiple myeloma cell lines against the NCATS MIPE library collection: LP1_DSMZ cell viability assay (AID 1918982); note: nearly all actives have a fitted effect of over 35% in size
How it was run: as §2

[7] = Quantitative High-Throughput drug screen in 47 multiple myeloma cell lines against the NCATS MIPE library collection: KMS28PE_JCRB cell viability assay (AID 1918983); note: nearly all actives have a fitted effect of over 35% in size
How it was run: as §2

[8] = Quantitative High-Throughput drug screen in 47 multiple myeloma cell lines against the NCATS MIPE library collection: L363_DSMZ cell viability assay (AID 1918984); settings: L363 myeloma viability, CellTiter-Glo ATP luminescence, 48 h; viability (% of control): at 45.8 µM (top of the series); note: nearly all actives have a fitted effect of over 40% in size
How it was run: as §2

[9] = Quantitative High-Throughput drug screen in 47 multiple myeloma cell lines against the NCATS MIPE library collection: OCIMY7_PLB cell viability assay (AID 1918987); settings: OCI-MY7 myeloma viability, CellTiter-Glo ATP, 48 h; viability (% of DMSO): at 45.8 µM (top of the series); note: nearly all actives have a fitted effect of over 65% in size
How it was run: as §2

[10] = Quantitative High-Throughput drug screen in 47 multiple myeloma cell lines against the NCATS MIPE library collection: SKMM1_PLB cell viability assay (AID 1919863); settings: SKMM1 myeloma viability, CellTiter-Glo ATP, 48 h; viability: hits give low values; note: nearly all actives have a fitted effect of over 35% in size
How it was run: as §2

[11] = Quantitative High-Throughput drug screen in 47 multiple myeloma cell lines against the NCATS MIPE library collection: KMS21BM_JCRB cell viability assay (AID 1918974); settings: ATP luminescence, 48 h; viability: at 45.8 µM (top of the series)
How it was run: as §1

[12] = Quantitative High-Throughput drug screen in 47 multiple myeloma cell lines against the NCATS MIPE library collection: KMS26_JCRB cell viability assay (AID 1918975); note: nearly all actives have a fitted effect of over 45% in size
How it was run: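 Viability readout: CellTiter-Glo luminescence following 5 min room-temperature incubation with reagent. Prior exposure: 48 h, 37C, humidified 5% CO2, 500 cells per well.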

[13] = Quantitative High-Throughput drug screen in 47 multiple myeloma cell lines against the NCATS MIPE library collection: OCIMY5_PLB cell viability assay (AID 1918988); note: nearly all actives have a fitted effect of over 65% in size
How it was run: as §2

[14] = Quantitative High-Throughput drug screen in 47 multiple myeloma cell lines against the NCATS MIPE library collection: OPM1_PLB cell viability assay (AID 1918989); note: nearly all actives have a fitted effect of over 40% in size
How it was run: as §2

[15] = Quantitative High-Throughput drug screen in 47 multiple myeloma cell lines against the NCATS MIPE library collection: U266_ATCC cell viability assay (AID 1919864); note: nearly all actives have a fitted effect of over 35% in size
How it was run: as §2

[16] = Quantitative High-Throughput drug screen in 47 multiple myeloma cell lines against the NCATS MIPE library collection: XG6_PLB cell viability assay (AID 1919865); note: nearly all actives have a fitted effect of over 40% in size
How it was run: as §2

[17] = Quantitative High-Throughput drug screen in 47 multiple myeloma cell lines against the NCATS MIPE library collection: KMS12PE_JCRB cell viability assay (AID 1918972); note: nearly all actives have a fitted effect of over 30% in size
How it was run: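 qHTS of the MIPE 4.0 collection: 500 myeloma cells/well, 48 h drug exposure at 37C in 5% CO2, then CellTiter-Glo for 5 min at room temperature before luminescence reading.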

[18] = Quantitative High-Throughput drug screen in 47 multiple myeloma cell lines against the NCATS MIPE library collection: KMS34_JCRB cell viability assay (AID 1918985); note: nearly all actives have a fitted effect of over 40% in size
How it was run: as §2

[19] = Quantitative High-Throughput drug screen in 47 multiple myeloma cell lines against the NCATS MIPE library collection: OCIMY1_PLB cell viability assay (AID 1918979); note: nearly all actives have a fitted effect of over 35% in size
How it was run: as §2

[20] = Quantitative High-Throughput drug screen in 47 multiple myeloma cell lines against the NCATS MIPE library collection: MOLP8_DSMZ cell viability assay (AID 1918977); note: nearly all actives have a fitted effect of over 45% in size
How it was run: as §2
Potency is the fitted concentration of half-maximal effect.

C[C@H](CCC(=O)O)[C@H]1CC[C@H]2[C@H]3[C@@H](CC[C@]12C)[C@@]1(C)CC[C@@H](O)C[C@H]1C[C@@H]3O
Potency [1]: inactive
Potency [2]: 1.66 µM (active)
Potency [3]: inactive
Potency [4]: inactive
Potency [5]: inactive
Potency [6]: 16.6 µM (active)
Potency [7]: inactive
Potency [8]: inactive
Potency [9]: inactive
viability [10]: 120%

CC1=C(CC(=O)O)c2cc(F)ccc2C1=Cc1ccc(S(C)=O)cc1 (centres undefined)
Potency [1]: 9.35 µM (active)
Potency [11]: 20.9 µM (active)
Potency [12]: 2.09 µM (active)
Potency [3]: 1.05 µM (active)
Potency [4]: 1.32 µM (active)
Potency [5]: 3.32 µM (active)
Potency [6]: inactive
Potency [7]: 20.9 µM (active)
Potency [8]: 13.2 µM (active)
Potency [13]: 0.935 µM (active)
Potency [14]: 26.4 µM (active)
viability [10]: 92.7%
Potency [15]: 1.18 µM (active)
Potency [16]: 1.05 µM (active)

COc1cc(C=CC(=O)O)ccc1O
Potency [17]: inactive
Potency [3]: inactive
Potency [5]: inactive
Potency [6]: inactive
Potency [7]: inactive
Potency [18]: inactive
Potency [13]: inactive
viability [10]: 124%
Potency [16]: inactive

CCC[C@@H](NC(=O)[C@@H]1[C@H]2CCC[C@@H]2CN1C(=O)[C@@H](NC(=O)[C@@H](NC(=O)c1cnccn1)C1CCCCC1)C(C)(C)C)C(=O)C(=O)NC1CC1
Potency [17]: 14.8 µM (active)
Potency [3]: inactive
Potency [5]: 18.7 µM (active)
Potency [7]: 16.6 µM (active)
Potency [13]: 16.6 µM (active)

CN(C)c1nc(Cc2ccc(NC(=O)c3ccc(C(F)(F)F)cc3)cc2)nc(N(C)C)c1CC(=O)O
Potency [17]: inactive
Potency [3]: inactive
Potency [19]: inactive
Potency [4]: 2.96 µM (active)
Potency [7]: 5.26 µM (active)
Potency [9]: inactive
Potency [14]: inactive
viability [10]: 127%
Potency [15]: inactive

COc1cc2c(cc1Cc1cccc(Cl)c1F)c(=O)c(C(=O)O)cn2[C@H](CO)C(C)C
Potency [12]: 20.9 µM (active)
Potency [2]: 16.6 µM (active)
Potency [3]: 18.7 µM (active)
Potency [4]: 16.6 µM (active)
Potency [18]: 20.9 µM (active)
Potency [9]: 18.7 µM (active)
Potency [13]: 7.43 µM (active)
Potency [16]: 18.7 µM (active)

Cn1c(=O)c(-c2c(Cl)cccc2Cl)cc2cnc(Nc3cccc(C(=O)O)c3)nc21
Potency [11]: 0.0833 µM (active)
Potency [12]: 3.32 µM (active)
Potency [20]: 2.09 µM (active)
Potency [3]: inactive
Potency [5]: 9.35 µM (active)
Potency [7]: 5.26 µM (active)
Potency [8]: 0.59 µM (active)
Potency [13]: 13.2 µM (active)
Potency [10]: 2.09 µM (active)
Potency [15]: inactive
Potency [16]: 0.187 µM (active)

CO[C@H]1/C=C\O[C@@]2(C)Oc3c(C)c(O)c4c(O)c(c(C=NN5CCN(C6CCCC6)CC5)c(O)c4c3C2=O)NC(=O)C(C)=CC=C[C@H](C)[C@H](O)[C@@H](C)[C@@H](O)[C@@H](C)[C@H](OC(C)=O)[C@H]1C
Potency [12]: 20.9 µM (active)
Potency [2]: 5.26 µM (active)
Potency [20]: 8.33 µM (active)
Potency [3]: 0.105 µM (active)
Potency [19]: 9.35 µM (active)
Potency [4]: 0.296 µM (active)
Potency [5]: 0.187 µM (active)
Potency [6]: 1.87 µM (active)
Potency [7]: 0.418 µM (active)
Potency [18]: 2.96 µM (active)
Potency [13]: 0.418 µM (active)
Potency [14]: 0.264 µM (active)
Potency [10]: 7.43 µM (active)
Potency [15]: 16.6 µM (active)
Potency [16]: 0.105 µM (active)

C[C@@H](N)c1ccc(C(=O)Nc2ccnc3[nH]ccc23)cc1
Potency [1]: 18.7 µM (active)
Potency [20]: 16.6 µM (active)
Potency [4]: 18.7 µM (active)
Potency [8]: 20.9 µM (active)
Potency [18]: 20.9 µM (active)
Potency [9]: 14.8 µM (active)
Potency [13]: 23.5 µM (active)
Potency [15]: 16.6 µM (active)
Potency [16]: 20.9 µM (active)

CC(C)(C)c1[nH]cnc1C=c1[nH]c(=O)c(=Cc2ccccc2)[nH]c1=O
Potency [12]: 0.0241 µM (active)
Potency [2]: 15.2 µM (active)
Potency [3]: 0.0215 µM (active)

Cc1ccc(C(=O)N(CCCN)[C@@H](c2nc3cc(Cl)ccc3c(=O)n2Cc2ccccc2)C(C)C)cc1
Potency [12]: 23.5 µM (active)
Potency [2]: 26.4 µM (active)
Potency [3]: 8.33 µM (active)
Potency [18]: inactive
Potency [10]: 23.5 µM (active)
Potency [15]: 26.4 µM (active)

CCNC(=O)c1noc(-c2cc(C(C)C)c(O)cc2O)c1-c1ccc(CN2CCOCC2)cc1
Potency [1]: 0.0209 µM (active)
Potency [3]: 0.0418 µM (active)
Potency [4]: 0.0332 µM (active)
Potency [9]: 0.0469 µM (active)
Potency [14]: 0.0833 µM (active)
Potency [15]: 0.0332 µM (active)
Potency [16]: 0.132 µM (active)

N=C1SC(=Cc2ccc(-c3ccc4c(c3)C(=O)NC4=O)o2)C(=O)N1c1ccc(Br)cc1
Potency [12]: 4.18 µM (active)
Potency [2]: 3.32 µM (active)
Potency [20]: 3.72 µM (active)
Potency [19]: 4.18 µM (active)
Potency [4]: 26.4 µM (active)
Potency [5]: 4.18 µM (active)
Potency [6]: 2.96 µM (active)
Potency [7]: 4.69 µM (active)
Potency [8]: inactive
Potency [18]: 2.64 µM (active)
Potency [13]: 2.96 µM (active)
Potency [10]: 3.32 µM (active)
Potency [16]: 1.66 µM (active)

Cc1ccc2c(c1)c1c(n2CCc2ccc(C)nc2)CCN(C)C1
Potency [12]: inactive
Potency [20]: inactive
Potency [19]: inactive
Potency [4]: inactive
Potency [5]: inactive
Potency [7]: inactive
Potency [15]: inactive
Potency [16]: 16.6 µM (active)

COc1ccnc(CS(=O)c2nc3ccc(OC(F)F)cc3[nH]2)c1OC (centres undefined)
Potency [1]: inactive
Potency [20]: inactive
Potency [19]: inactive
Potency [5]: inactive
Potency [6]: inactive
Potency [7]: inactive
Potency [18]: inactive
Potency [13]: inactive
viability [10]: 150%
Potency [15]: inactive
Potency [16]: 20.9 µM (active)

N#Cc1ccc(Oc2ccc3c(c2)COB3O)cc1
Potency [11]: 3.32 µM (active)
Potency [19]: inactive
Potency [7]: inactive
viability [10]: 113%
Potency [15]: inactive
Potency [16]: 16.6 µM (active)
